The values that follow come from PubChem BioAssay.

A short description of assay [1]: growth inhibition of DIPG glioma cells, dose response, cell-based, SU-DIPG-XVII, MIPE5.0, CellTiter-Glo, qHTS (AID 1347060).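 On AC50: cells exposed to compound for 48 hours before viability readout.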 The conditions noted are these: SU-DIPG-XVII viability, CellTiter-Glo ATP luminescence.
Assay [2] is described as follows: growth inhibition of DIPG glioma cells, dose response, cell-based, SU-DIPG-XIII, MIPE5.0, CellTiter-Glo, qHTS (AID 1347064; cut-off not given, nearly all actives have AC50 up to about 23 µM;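 on AC50: cells exposed to compound for 48 hours before the viability read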). The conditions noted are these: SU-DIPG-XIII viability, CellTiter-Glo ATP luminescence.
A short description of assay [3]: JHH-DIPG-1 glioma cell viability, MIPE5.0 library, CellTiter-Glo luminescence, qHTS (AID 1347067).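 Further: cells exposed to compound for 48 hours before readout.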 The following applies: JHH-DIPG-1 glioma viability, CellTiter-Glo ATP luminescence.
A short description of assay [4]: SU-DIPG-XXV glioma cell viability, MIPE5.0 library, qHTS (AID 1347068; cut-off not given, nearly all actives have IC50 up to about 30 µM;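 on IC50: cells exposed to compound for 48 hours before viability readout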).
A short description of assay [5]: viability loss in pontine glioma line – cell-based, SU-DIPG-XXV, MIPE5.0, CellTiter-Glo, qHTS, dose response (AID 1347065).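 Further: cells exposed to compound for 48 hours before ATP readout.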 The following applies: CellTiter-Glo ATP luminescence.
Assay [6] can be described thus: sensitizers of A549 cells to miR-34 induction, primary screen, imaging, A549 dox-inducible miR-34, nuclei and caspase counts (AID 1347080;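 active means compounds whose cell count with miR-34 switched on is under 0.7 times the count with it off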). The following applies: A549 miR-34 inducible, Hoechst nuclei count, 48 h.
Assay [7] can be described thus: survival rescue of mitochondrial mutant cells in low glucose, primary screen, MELAS cybrids, Rieske KO mouse fibroblasts, CellTiter-Glo (AID 1508586;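 active means mean z-score across replicates of 1.96 or higher in either the MELAS or the Rieske mutant cell line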;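 further: z relative to plate mean and SD of compound and empty wells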).
Setting [8] is: stronger effect = lower value, cell number ratio, induced over uninduced.
[9] abbreviates: measured here: relative caspase fold change +Dox/-Dox.
Where [10] appears, read: measured here: total cells with miR-34 induction, stronger effect = lower value.
Where [11] appears, read: measured here: total cells without miR-34 induction.
Setting [12] is: MELAS cybrid survival, CellTiter-Glo 48 h, stronger effect = higher value.
The mark [13] stands for this setting: Rieske KO mouse fibroblast survival, CellTiter-Glo 72 h.

“And” between values parts separate entries of the source, which are not always exact repeats. Identical values can stand only once. Records with an inconclusive call do not appear. The source made the active and inactive calls. Unless noted, cut-off not given; nearly all actives show AC50 up to about 26 µM.

For `C[C@H](NC(=O)C(=O)Nc1ccccc1C(C)(C)C)C(=O)N[C@@H](CC(=O)O)C(=O)COc1c(F)c(F)cc(F)c1F`, the outcome in assay [1] and in assay [4] was inactive. Moreover, the concentration at half-maximal activity (AC50) is 16.6 µM (active) in assay [2] and 2.95 µM (active) in assay [3].

For `NS(=O)(=O)OC[C@@H]1C[C@@H](n2ccc3c(N[C@H]4CCc5ccccc54)ncnc32)C[C@@H]1O`, in assay [1], the AC50 was 1.48 µM (active). Moreover, the outcome in assay [2], in assay [3] and in assay [4] was inactive.

Consider `Cc1nn(C)c(COc2ccc(N3CCN(S(=O)(=O)N(C)C)CC3)cc2)c1-c1cccc2c(CCCOc3cccc4ccccc34)c(C(=O)O)n(CCN3CCOCC3)c12`, for which the AC50 in assay [1] is 14.8 µM (active); in assay [2] it was 18.6 µM (active); in assay [3], 18.6 µM (active). The molecule was called inactive in assay [4].

Take `CN(C)c1cccc(-c2c3c(=O)n(-c4ccccc4Cl)[nH]c3cc(=O)n2C)c1`: the molecule was called inactive in assay [1], in assay [2], in assay [3] and in assay [4].

Take `CCOc1ccccc1N=Nc1c(C)[nH]n(-c2nc(-c3ccccc3)cs2)c1=O`: the result in assay [1], in assay [2], in assay [3] and in assay [4] was inactive.

With `CS(=O)(=O)c1ccc([C@@H](CC2CCCC2)C(=O)Nc2nccs2)cc1`, the molecule was classed as inactive in assay [1], in assay [2] and in assay [3]. In addition, the IC50 in assay [4] was 13.2 µM (active).

`C[N+](C)(C)CC(=O)O`: the outcome in assay [1], in assay [2], in assay [5] and in assay [4] was inactive.

Take `CN1CCN(C2CCN(C(=O)Nc3cc(Oc4ccc(NC(=O)C5(C(=O)Nc6ccc(F)cc6)CC5)c(F)c4)ccn3)CC2)CC1`: the results for the AC50 in assay [1], in assay [2] and in assay [5] were 18.6 µM (active), 20.9 µM (active) and 13.2 µM (active), respectively. Also, the IC50 in assay [4] is 23.5 µM (active). The fold change in assay [6] (setting [8]) is 0.875 (inactive); in assay [6] (setting [9]), 0.529. Also, the results for the cell count in assay [6] (setting [10]) and in assay [6] (setting [11]) were 3130 and 3570, respectively. Besides, the z-score in assay [7] (setting [12]) is -0.56 (inactive); in assay [7] (setting [13]) it was 0.282.

For the molecule `Cc1[nH]nc(C(F)(F)F)c1Cc1sc2c(c1C(=O)N1C[C@](C)(O)CO1)c(=O)n(C)c(=O)n2C(C)C`, the outcome in assay [1], in assay [2], in assay [3] and in assay [4] was inactive.

Consider `C[C@@]1(c2ncncc2F)NC(=O)c2cc(-c3cn[nH]c3)ccc21`, for which the call in assay [1], in assay [2], in assay [3] and in assay [4] was inactive.

Regarding `O=C(CCl)Nc1cccc(NC2=NS(=O)(=O)c3ccccc32)c1`, the AC50 was 11.8 µM (active) in assay [1], 9.34 µM (active) in assay [2] and 5.25 µM (active) in assay [3].

For `COc1ccc(CNC(=O)Nc2ncc([N+](=O)[O-])s2)cc1`, the concentration at half-maximal activity (AC50) was 18.6 µM (active) in assay [1], 20.9 µM (active) in assay [2] and 20.9 µM (active) in assay [5]. The fold change in assay [6] (setting [8]) was 1.06 (inactive); in assay [6] (setting [9]), 0.577. Moreover, the cell count in assay [6] (setting [10]) was 5600; in assay [6] (setting [11]) it was 5270. The z-score in assay [7] (setting [12]) was -0.43 (inactive); in assay [7] (setting [13]) it was -0.202.

In the case of `O=[N+]([O-])c1ccc(-c2nc(-c3ccc(F)cc3)c(-c3ccncc3)[nH]2)cc1`, the AC50 in assay [1] is 26.3 µM (active); in assay [2], 18.6 µM (active); in assay [5], 26.3 µM (active). In addition, the call in assay [4] was inactive. The fold change in assay [6] (setting [8]) was 1.15 (inactive) and 0.939 (inactive); in assay [6] (setting [9]), 1.13 and 1.14. The cell count in assay [6] (setting [10]) is 4420 and 5750; in assay [6] (setting [11]) it was 3850 and 6120.

In the case of `c1cc(-c2cnn3cc(-c4ccc(N5CCNCC5)cc4)cnc23)c2cccnc2c1`, the values for the AC50 in assay [1], in assay [2] and in assay [5] were 7.42 µM (active), 6.61 µM (active) and 7.42 µM (active), respectively. Also, the IC50 in assay [4] is 9.34 µM (active). The fold change in assay [6] (setting [8]) is 1.02 (inactive); in assay [6] (setting [9]), 0.321. Besides, the figures for the cell count in assay [6] (setting [10]) and in assay [6] (setting [11]) were 216 and 212, respectively. Further, the values for the z-score in assay [7] (setting [12]) and in assay [7] (setting [13]) were 1.7 (inactive) and 0.379, respectively.

Turning to `NS(=O)(=O)c1ccc(S(=O)(=O)Nc2cccc3c(Cl)c[nH]c23)cc1`, the AC50 was 3.32 µM (active) in assay [1], 0.934 µM (active) in assay [2] and 1.18 µM (active) in assay [3].

Consider `Cc1nc(NC(=O)N2CCCC2C(N)=O)sc1-c1ccnc(C(C)(C)C(F)(F)F)c1` (configuration not stated), for which the values for the AC50 in assay [1], in assay [2] and in assay [5] were 5.25 µM (active), 2.63 µM (active) and 2.35 µM (active), respectively. The IC50 in assay [4] is 13.2 µM (active). Besides, the results for the fold change in assay [6] (setting [8]) and in assay [6] (setting [9]) were 0.937 (inactive) and 0.696, respectively. In addition, the cell count turned out to be 5770 in assay [6] (setting [10]) and 6170 in assay [6] (setting [11]). The z-score in assay [7] (setting [12]) is -0.255 (inactive); in assay [7] (setting [13]) it was -0.201.

As to `O=C(Nc1ccc(-c2ccnc(Nc3ccc(N4CCOCC4)cc3)n2)cc1)C1CCCN1` (configuration not stated), the AC50 is 18.6 µM (active) in assay [1], 18.6 µM (active) in assay [2] and 16.6 µM (active) in assay [5]. The outcome in assay [4] was inactive. Also, the fold change was 0.711 (inactive) in assay [6] (setting [8]) and 0.977 in assay [6] (setting [9]). Further, the cell count in assay [6] (setting [10]) was found to be 5090; in assay [6] (setting [11]), 7160. The z-score in assay [7] (setting [12]) was -0.234 (inactive); in assay [7] (setting [13]), -0.152.

`CN1C(N)=N[C@](C)(c2cc(NC(=O)c3ccc(F)cn3)ccc2F)CS1(=O)=O`: the outcome in assay [1], in assay [2], in assay [3] and in assay [4] was inactive.

Regarding `CNC(=O)[C@H](Cc1c[nH]c2ccccc12)NC(=O)[C@@H](CC(=O)NO)CC(C)C`, the call in assay [1], in assay [2], in assay [3] and in assay [4] was inactive. The fold change in assay [6] (setting [8]) is 1.03 (inactive); in assay [6] (setting [9]) it was 0.925. The cell count in assay [6] (setting [10]) came to 4790; in assay [6] (setting [11]), 4630.

Consider `CON(C)C(=O)N1N=C(c2cc(F)ccc2F)S[C@@]1(CCCN)c1ccccc1`, for which the AC50 is 0.00525 µM (active) in assay [1] and 0.00934 µM (active) in assay [5].

As for `CCn1nc(C2CCN(C(=O)CCO)CC2)nc1-c1cnc(N)c(-c2nnc(C(C)(C)C)o2)n1`, the values for the half-maximal activity concentration (AC50) in assay [1] and in assay [5] were 5.9 µM (active) and 2.09 µM (active), respectively.

Take `COc1ccc2c(c1)[C@]1(C[C@H]1c1ccc3c(/C=C/c4ccc(CN5C[C@@H](C)O[C@@H](C)C5)cc4)n[nH]c3c1)C(=O)N2`: the AC50 in assay [1] is 4.17 µM (active); in assay [5], 0.0417 µM (active).

`O=C(Nc1cccc(C(F)(F)F)c1)Nc1cc(S(=O)(=O)NC2CC2)ccc1-c1ccsc1`: the molecule was called inactive in assay [1], in assay [2], in assay [3] and in assay [4]. Also, the fold change in assay [6] (setting [8]) is 0.892 (inactive); in assay [6] (setting [9]), 0.311. Moreover, the cell count in assay [6] (setting [10]) is 6420; in assay [6] (setting [11]), 7200. Besides, the z-score in assay [7] (setting [12]) was -0.374 (inactive); in assay [7] (setting [13]) it was -0.851.

Take `Cc1nc2ccc(-n3ncc(C(=O)c4cc5ccccc5[nH]4)c3N)cc2[nH]1`: the results for the AC50 in assay [1] and in assay [5] were 0.468 µM (active) and 0.833 µM (active), respectively.

Consider `NC1CCCN(c2c(/C=C3\SC(=O)NC3=O)cccc2-c2ccccc2)C1` (configuration not stated), for which the outcome in assay [1], in assay [2], in assay [3] and in assay [4] was inactive.

Turning to `CC#Cc1cncc(-c2ccc3c(c2)[C@@]2(N=C(C)C(N)=N2)C2(CCC(OC)CC2)C3)c1` (some centres not stated), the result in assay [1], in assay [2] and in assay [4] was inactive.

With `C[C@H]1CN(C2COC2)CCN1c1ccc(Nc2cc(-c3ccnc(N4CCn5c(cc6c5CC(C)(C)C6)C4=O)c3CO)cn(C)c2=O)nc1`, the outcome in assay [1], in assay [2], in assay [3] and in assay [4] was inactive.

For `CCN(c1cc(C#CCN2CCOCC2)cc(C(=O)NCc2c(C)cc(C)[nH]c2=O)c1C)C1CCC(N(C)CCOC)CC1` (configuration not stated), the result in assay [1], in assay [2], in assay [3] and in assay [4] was inactive.

For `CCOC(=O)c1ccnc(CNCC(=O)N(CC)CCN(C)C)c1`, the call in assay [1], in assay [2] and in assay [4] was inactive.
